Test results as given in PubChem BioAssay (NCATS).
Inconclusive results are not listed. Calls of active or inactive are those of the source. Calls come from the whole dose curve; as a rule, active = well fitted curve in the direction sought with a large enough effect; inconclusive = small, poorly fitted or top-dose-only effect, or another doubt; inactive = no such curve, though single readings can be large; an effect the other way counts as inactive or inconclusive.

Tests used:
MKL-1 = assay: qHTS assay to identify novel small-molecules to repurpose for Merkel cell carcinoma treatment (AID 1296009); conditions: MCC and control cell lines, CellTiter-Glo viability, 72 h; series mostly up to 46 µM; note: nearly all actives have a fitted effect of over 60% in size
In short: (§1)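 After compound transfer in DMSO, plates were kept 72 hr at 37 degree celsius. Luminescent ATP signal from CellTiter-Glo served as viability measure, normalized against DMSO and no-cell controls.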

MKL-2 = assay: as above; conditions: MCC and control cell lines, CellTiter-Glo viability, 72 h; series mostly up to 46 µM
In short: as §1

UISO = assay: as above; conditions: MCC and control cell lines, CellTiter-Glo viability, 72 h; series mostly up to 46 µM
In short: as §1

WaGa = assay: as above; conditions: MCC and control cell lines, CellTiter-Glo viability, 72 h; series mostly up to 46 µM
In short: as §1

C33A = assay: Primary qHTS to identify gynecologic anti-cancer compounds using libraries of approved drugs and bioactive compounds (AID 1345084); conditions: Gynecologic cancer cell panel viability, ATPlite luminescence, 48 h; series mostly up to 57.5 µM; note: nearly all actives have a fitted effect of over 55% in size; note: potency is the fitted concentration of half-maximal effect
In short: (§2)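 Measured: luminescence after ATPlite addition (15 min, RT). Exposure: 48 h, 37 C, 5% CO2.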

CAOV3 = assay: as above; conditions: Gynecologic cancer cell panel viability, ATPlite luminescence, 48 h; series mostly up to 57.5 µM
In short: as §2

CASKI = assay: as above; conditions: Gynecologic cancer cell panel viability, ATPlite luminescence, 48 h; series mostly up to 57.5 µM
In short: as §2

Es-2 = assay: as above; conditions: Gynecologic cancer cell panel viability, ATPlite luminescence, 48 h; series mostly up to 57.5 µM
In short: as §2

HeLa = assay: as above; conditions: Gynecologic cancer cell panel viability, ATPlite luminescence, 48 h; series mostly up to 57.5 µM
In short: as §2

Measured: Potency

CCOC(=O)[C@H](CCc1ccccc1)N[C@@H](C)C(=O)N1[C@H](C(=O)O)C[C@@H]2CCC[C@@H]21
inactive: all assays above

COC(=O)C(c1ccccc1Cl)N1CCc2sccc2C1 (stereo not given)
inactive: all assays above

COc1cc(NS(=O)(=O)c2ccc(N)cc2)ncn1
inactive: all assays above

CC(C)[C@@H]1CC[C@@H](C)CC1=O
inactive: all assays above

COc1ccc(C(Cl)=C(c2ccc(OC)cc2)c2ccc(OC)cc2)cc1
inactive: all assays above

O=C(O)CCC(=O)Nc1ccc(S(=O)(=O)Nc2nccs2)cc1
inactive: all assays above

O=C(O)CCNC(=O)c1ccccc1
inactive: all assays above

OCc1ccccn1
inactive: all assays above

CC(C)Nc1cccnc1N1CCN(C(=O)c2cc3cc(NS(C)(=O)=O)ccc3[nH]2)CC1
inactive: all assays above

C=C[C@@]1(C)CC(=O)[C@]2(O)[C@@]3(C)[C@@H](O)CCC(C)(C)[C@@H]3[C@H](O)[C@H](OC(C)=O)[C@@]2(C)O1
inactive: all assays above

CCCCC(CC)COC(=O)c1ccc(N(C)C)cc1 (stereo not given)
inactive: all assays above

CC(=O)Nc1ccc(CC(=O)O)cc1
inactive: all assays above

Nc1nc(-c2ccccc2)c(Br)c(=O)[nH]1
inactive: all assays above

CCN1CCCC(OC(=O)C(c2ccccc2)c2ccccc2)C1 (stereo not given)
inactive: all assays above

CCc1cc(Cl)c(OC)c(C(=O)NC[C@@H]2CCCN2CC)c1O
inactive: all assays above

CN(C)C(=O)Nc1ccc(Cl)c(Cl)c1
inactive: all assays above

CC1=C(C(=O)O)N2C(=O)[C@@H](NC(=O)[C@H](N)c3ccccc3)[C@H]2SC1
inactive: all assays above

COc1cc(C(=S)N2CCOCC2)ccc1O
inactive: all assays above

COc1ccc(CN(CCN(C)C)c2ncccn2)cc1
inactive: all assays above

N#CCC(=O)NN
inactive: all assays above

CC(O)Cn1cnc2c1c(=O)n(C)c(=O)n2C (stereo not given)
inactive: all assays above

CCOc1ccccc1OCCN[C@H](C)Cc1ccc(OC)c(S(N)(=O)=O)c1
inactive: all assays above

COc1cc([C@H]2Oc3cc([C@H]4Oc5cc(O)cc(O)c5C(=O)[C@@H]4O)ccc3O[C@@H]2CO)ccc1O
inactive: all assays above

NS(=O)(=O)c1cc2c(cc1Cl)NC(CC1CCCC1)NS2(=O)=O (stereo not given)
inactive: all assays above

COc1cc(C(=O)NCc2ccc(OCCN(C)C)cc2)cc(OC)c1OC
inactive: all assays above

Cc1c(-c2ccccc2)oc2c(C(=O)OCCN3CCCCC3)cccc2c1=O
inactive: all assays above

Cc1cccc(C)c1NC(=O)CN1CCCCCC1
inactive: all assays above

CCN(CC)CCNC(=O)c1cc(Br)c(N)cc1OC
inactive: all assays above

Cc1ccc(-c2ncc(Cl)cc2-c2ccc(S(C)(=O)=O)cc2)cn1
inactive: all assays above

O=C(O)P(=O)(O)O
inactive: all assays above

O=C1c2cccc3c2[C@H](CCC3)CN1[C@@H]1CN2CCC1CC2
inactive: all assays above

Cc1cn([C@H]2C[C@H](F)[C@@H](CO)O2)c(=O)[nH]c1=O
inactive: all assays above

COc1ccc(/C=N/NC(=O)c2ccncc2)cc1OC
inactive: all assays above

Cc1ncc(CO)c(C=O)c1O
inactive: all assays above

CCOCCn1c(N2CCCN(C)CC2)nc2ccccc21
inactive: all assays above

COc1ccccc1N1CCN(CCCCNC(=O)c2ccc(-c3ccc(C(C)=O)cc3)cc2)CC1
inactive: all assays above

Nc1ccc(S(=O)(=O)NCc2ccccc2)cc1
inactive: all assays above

CC(C)(C)NC[C@H](O)COc1cccc2c1CCCC2=O
inactive: all assays above

CCCCC(CC)COC(=O)/C=C/c1ccc(OC)cc1 (stereo not given)
inactive: all assays above

FC(F)(F)C(F)(F)C(F)(F)C(F)(F)C(F)(F)C(F)(F)C(F)(F)C(F)(F)Br
inactive: all assays above

C#C[C@]1(O)CC[C@H]2[C@@H]3CCC4=Cc5oncc5C[C@]4(C)[C@H]3CC[C@@]21C
active: HeLa 794 nM
inactive: all other assays above

C[N+]12CCC(CC1)C(OC(=O)C(O)(c1ccccc1)c1ccccc1)C2 (stereo not given)
inactive: all assays above

CCCCCCCC/C=C\CCCCCCCCN
inactive: all assays above

CCOC(=O)Nc1ccc2c(c1)N(C(=O)CCN1CCOCC1)c1ccccc1S2
inactive: all assays above

Clc1cccc(C(c2ccc3nc[nH]c3c2)n2ccnc2)c1 (stereo not given)
inactive: all assays above
